# Inconclusive results are not listed. Where a call stands in place of a potency, no number is given. The source made the active and inactive calls. The call rests on the fitted dose curve; in most records, active means well fitted cell-killing curve with a large enough effect in the repeat runs; inconclusive means weak or mixed curves, or effect the other way; inactive means flat fitted curve, though single readings scatter.
# Assay: qHTS assay to identify small molecule antagonists of the androgen receptor (AR) signaling pathway using the MDA cell line in the presence of 0.5 nM R1881 - cell viability counter screen (AID 1259242); further: nearly all actives have a fitted effect of over 45% in size
# Conditions: MDA-kb2 viability, CellTiter-Fluor protease fluorescence, 16 h; series mostly up to 92.4 µM
# Description: U.S. Tox21 Program National Center for Advancing Translational Sciences [NCATS] NIH Chemical Genomics Center [NCGC] U.S. Environmental Protection Agency [EPA] National Institutes of Environmental Health Sciences [NIEHS] National Toxicology Program [NTP] U.S. Food and Drug Administration [FDA] Tox21 Assay Overview: Androgen receptor (AR) is an important member of the nuclear receptor family. Its signaling plays a critical role in AR-dependent prostate cancer and other androgen related diseases. Considerable attention has been given in the past decades to develop methods to study and screen for the environmental chemicals that have the potential to interfere with metabolic homeostasis, reproduction, developmental and behavioral functions. Therefore AR binding assay for screening androgen antagonists can be used to identify potential endocrine disruptors. MDA-kb2 cells (from ATCC, deposited by Wilson et al.) were used to screen for AR inhibitors against Tox21 compound libraries. These cells are human breast carcinoma cells that were stably transfected with a luciferase reporter gene under control of the MMTV promoter that contains response elements for both androgen receptor (AR) and glucocorticoid receptor (GR). The current screening for identification of AR inhibitors against Tox21 libraries used lower concentration of (0.5 nM) R1881 as a stimulator. The cytotoxicity of the Tox21 compound libraries against MDA-kb2 cell line was tested by measuring live-cell protease activity using CellTiter-Fluor assay in the same wells.
# Tox21 Assay Protocol Summary: MDA-kb2 cells (cells cultured without CO2) were dispensed at 3,000 cells/well in 4 uL of culture medium into white wall/solid-bottom 1536-well plates (Corning Life Sciences, Corning, NY) using a Multidrop Combi (ThermoFisher Scientific, Waltham, MA) dispenser. After the assay plates were incubated at a 37C and 0% CO2 for 5 hr, 23 nL of compounds dissolved in DMSO, positive controls or DMSO only was transferred to the assay plate by a Pintool station (Kalypsys, San Diego, CA). The transfer of compounds was followed by the addition of 1 uL of 0.5 nM (final concentration) agonist (R1881)/culture medium using a Flying Reagent Dispenser (FRD, Aurora Discovery, San Diego, CA). The plates were incubated at 37C and 0% CO2 for 16 hr. For cytotoxicity assay, 1 uL of CellTiter-Fluor reagent (Promega Corporation, Madison, WI) was added to each well using the FRD and after 30 min incubation at 37C and 0% CO2, The fluorescence intensity was measured using ViewLux plate reader (PerkinElmer, Shelton, CT).
row,Compound,Potency
1,CCCN(CCC)C(=O)SCC,inactive
2,CCOC(=O)c1ccc(O)cc1,inactive
3,CC(COCC(C)OC(=O)c1ccccc1)OC(=O)c1ccccc1 (stereo not given),inactive
4,CC(=O)OC/C=C(\C)CCC=C(C)C,inactive
5,CCCCCC(C)=O,inactive
6,COc1ccccc1[N+](=O)[O-],inactive
7,COc1cc(NC(=O)CC(C)=O)c(OC)cc1Cl,inactive
8,CC(=O)OC[C@H]1O[C@@](COC(C)=O)(O[C@H]2O[C@H](COC(C)=O)[C@@H](OC(C)=O)[C@H](OC(C)=O)[C@H]2OC(C)=O)[C@@H](OC(C)=O)[C@@H]1OC(C)=O,inactive
9,CC[N+](CC)(CC(=O)Nc1c(C)cccc1C)Cc1ccccc1,inactive
10,O=C1CCCCCCCCCCC1,inactive
11,O=C(O)Cc1c[nH]c2ccccc12,inactive
12,c1cnc2c(c1)ccc1cccnc12,inactive
13,CN1CCCC1=O,inactive
14,CC/C(C)=N/O,inactive
15,CCCCCCCCCCCC(=O)N(C)CC(=O)O,inactive
16,COc1c(Cl)ccc(Cl)c1C(=O)O,inactive
17,CCCCCCCCO,inactive
18,CC1=CC(=O)CC(C)(C)C1,inactive
19,CCOC(=O)CC(=O)OCC,inactive
20,Clc1cccc(Cl)c1NC1=NCCN1,inactive

row,Compound,Potency
1,Nc1cccc(C(F)(F)F)c1,inactive
2,Brc1ccc(Oc2ccc(Br)cc2)cc1,inactive
3,NC(=O)c1ncn([C@@H]2O[C@H](CO)[C@@H](O)[C@H]2O)n1,inactive
4,O=C(Cl)c1ccc(C(=O)Cl)cc1,inactive
5,O=Cc1ccc(CO)o1,inactive
6,OCC(O)CS (stereo not given),inactive
7,COc1ccc(N)c(OC)c1,inactive
8,CC(C)(CO)CO,inactive
9,Cc1ccccc1Cl,inactive
10,CC(=O)c1nccs1,inactive
11,O=c1c(O)c(-c2ccc(O)c(O)c2)oc2cc(O)cc(O)c12,inactive
12,CC(=O)C(C)C,inactive
13,CC1(C)[C@@H](O[C@H]2O[C@H](C(=O)O)[C@@H](O)[C@H](O)[C@H]2O[C@@H]2O[C@H](C(=O)O)[C@@H](O)[C@H](O)[C@H]2O)CC[C@]2(C)[C@H]3C(=O)C=C4[C@@H]5C[C@@](C)(C(=O)O)CC[C@]5(C)CC[C@@]4(C)[C@]3(C)CC[C@@H]12,inactive
14,C=C(C)CC(C)(C)C,inactive
15,CCCCC(CC)COC(=O)c1ccc(C(=O)OCC(CC)CCCC)cc1 (stereo not given),inactive
16,CC(=O)OC(C)(C)C1CC=C(C)CC1 (stereo not given),inactive
17,Cc1ncc(CO)c(CO)c1O,inactive
18,Cc1ccc([N+](=O)[O-])cc1N,inactive
19,O=C1C(N(CO)C(=O)NCO)N(CO)C(=O)N1CO (stereo not given),inactive
20,Nc1cccc(N)n1,inactive
